The list is not random: actives were taken first. Their share in the collection is about 10%.
BAZ2B inh: inhibitors of human BAZ2B bromodomain; Q9UIF8; AlphaScreen BAZ2B-H3K14Ac peptide displacement; Potency, µM (highest dose often 114 µM), usual class: inhibitors; actives 4.4% (n = 360,000); AID 504333; further: nearly all actives have a fitted effect of over 60% in size
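AlphaScreen displacement: compounds (up to 110uM) incubated 30 min at room temperature with a preformed 50 nM BAZ2B/50 nM biotinylated H3K14Ac peptide complex in PBS pH 7.4 with Tween-20. Donor and acceptor beads at 10 ug/mL final added, 20 min light-protected before reading.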
HP1b binding inh: HP1-beta chromodomain-methylated histone interaction inhibition; P83916; AlphaScreen HP1-beta / biotin-H3K9me3 peptide binding; Potency, µM (top dose mostly 114 µM), most hits filed as inhibitors; actives 0.56% (n = 390,000); further: nearly all actives have a fitted effect of over 70% in size
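AlphaScreen: HP1-beta (50 nM) preformed 30 min with biotin-H3(1-18)K9me3 peptide (50 nM) in PBS pH 7.4, 0.01% Tween-20. Compound added for 30 min at RT, then streptavidin donor/nickel chelate acceptor beads (10 ug/mL) for 30 min.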
G9a inh-1: inhibitors of human histone lysine methyltransferase G9a; Q96KQ7; G9a H3K9 monomethylation, AlphaScreen, 2 h; Potency, µM (doses to about 102 µM), hits mostly inhibitors; actives 8.8% (n = 350,000); further: nearly all actives have a fitted effect of over 75% in size
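AlphaScreen detection with an anti-monomethyl H3K9 antibody quantified product after a 2 h room-temperature reaction containing 500 nM biotinylated H3K9 peptide, 20 µM SAM and 20 nM enzyme, which had been preincubated 15 min with compound.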
L3MBTL1 inh: L3MBTL1 (human) inhibition; Potency, µM (highest dose often 57.1 µM), usual class: inhibitors; AID 485360; actives 0.66% (n = 230,000); AlphaScreen L3MBTL1–H3K9me1 peptide binding; further: nearly all actives have a fitted effect of over 60% in size
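AlphaScreen assay: L3MBTL1 (50 nM final) was preincubated 30 min at room temperature with biotinylated H3(1-15)K9me1 peptide (75 nM final), then 30 min with library compounds; streptavidin donor and nickel chelate acceptor beads (10 ug/mL final) added, 30 min dark.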
JMJD2A Tudor: blocks the human JMJD2A Tudor domain; O75164; AlphaScreen JMJD2A-Tudor / H3K4me3 peptide binding; Potency, µM (top dose mostly 114 µM), actives largely listed as inhibitors; actives 4.4% (n = 390,000); further: nearly all actives have a fitted effect of over 50% in size
GLS inh: inhibitors of human glutaminase (GLS). GLS enzymatic activity, qHTS titration. O94925. AID 624170. Potency, µM (top dose mostly 45.5 µM), most hits filed as inhibitors. actives 0.21% (n = 410,000)
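Read-out is an Amplex red fluorescence increase coupled through glutamate oxidase and HRP, measured before and after 30 min room-temperature incubation. hKGA is in 45 mM KH2PO4 (pH 8.2) with 0.02% Tween-20; glutamine added as 1mM solution.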
G9a inh-2: inhibits human G9a histone lysine methyltransferase, hit confirmation | shares compounds with JMJD2A Tudor | G9a H3K9 monomethylation, AlphaScreen, 2 h | Potency, µM, usual class: inhibitors | actives 89% (n = 370); further: nearly all actives have a fitted effect of over 65% in size
Hits are given with their value; i = inactive; ? = inconclusive; nt = no result given; [ ] = dose if it differs, or a comment. The call rests on the fitted dose curve; in most records, active means well fitted curve in the direction sought with a large enough effect; inconclusive means small, poorly fitted or top-dose-only effect, or another doubt; inactive means no such curve, though single readings can be large; an effect the other way counts as inactive or inconclusive.

SMILES | BAZ2B inh | HP1b binding inh | G9a inh-1 | L3MBTL1 inh | JMJD2A Tudor | GLS inh | G9a inh-2
CSc1ccc(CN2CCN(C(=O)COc3cccc(C)c3)CC2)cc1 | 50.1µM | 39.8µM | 10µM | i | 8.91µM | i | 39.8
CCC(C)(C)NC(=O)C(NS(=O)(=O)c1cccs1)c1ccccc1 (stereo not drawn) | i | i | i | nt | i | i | nt
O=c1c2ccccc2nc(-c2ccccc2)n1-c1ccccc1 | i | i | i | i | i | i | nt
Cc1nc(-c2ccc(-c3ccc(C(=O)N4CCc5cc6c(cc54)C4(CCN(C)CC4)CO6)cc3)c(C)c2)no1 | nt | nt | i[12.7 µM] | nt | nt | nt | nt
O=C(Nc1ccon1)c1cccn(Cc2cccc([N+](=O)[O-])c2)c1=O | i | i | i | nt | i | i | nt
Cc1ccc(-n2c(O)c(/C=N/N3CCCCCC3)c(=O)[nH]c2=O)cc1C | i | i | ? | i | i | i | nt
Cc1ccc(OCC(=O)N2CCN(Cc3cccnc3)CC2)cc1 | nt | ? | 2.82µM | i | 3.98µM | i | 15.8
O=C(COc1ccc(Cl)cc1)N1CCN(Cc2ccc([N+](=O)[O-])cc2)CC1 | nt | ? | 2.51µM | i | 11.2µM | i | 35.5
CCOC(=O)Cn1c(-c2ccccc2)ccc(C#N)c1=O | i | i | i | i | i | i | nt
c1ccc(CNCCc2ccc3c(c2)OCO3)nc1 | 44.7µM | i | 1.78µM | i | ? | i | ?
Fc1cccc(CCNCc2ccccn2)c1 | 20µM | i | 1.58µM | i | 3.55µM | i | 28.3
CCc1nc(-c2ccc(C)nc2OC)no1 | i | i | ? | nt | i | i | 1.78

Assay outcomes from PubChem BioAssay.
